Assay outcomes as filed in PubChem.
In the library only some 1.4% were active in any assay of this set; here they are far more common.
Yp Topo-I inh = blocks Yersinia pestis topoisomerase I activity. Y. pestis Topo-I cleavage product accumulation, plate reader. activity, % at 10 µM. actives 0.064% (n = 360,000); in the data active = activity above about 50%, passing the limit was not always enough
RN4220 kill = kills Staphylococcus aureus RN4220; S. aureus RN4220 growth, OD600, 16 h; inhibition, % (concentration not given with the values); actives 0.33% (n = 330,000); in the data active = inhibition above about 85%;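 note: plate controls were untreated cells for no effect and reference antibiotic for full effect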
PfHsp40 yeast = restores yeast growth despite PfHsp40 toxicity; actives 0.68% (n = 340,000); growth rescue, % at 12.5 µM; S. cerevisiae expressing PfHsp40, growth rescue, ATP luminescence; AID 504582; in the data active = growth rescue above about 28%, passing the limit was not always enough;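 note: yeast W303a lacking pdr1 and pdr3 grown in galactose medium; growth measured after three days at 30 °C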
BJeLR lethal = kills HRASV12-expressing BJeLR cells; BJeLR (HRASV12) viability, CellTiter-Glo ATP luminescence, 48 h; inhibition, % (no concentration beside the values); actives 0.17% (n = 300,000); in the data active = inhibition above about 50%
Sa ugtP lethal = kills S. aureus RN4220 lacking UgtP; S. aureus RN4220 ugtP deletion, OD600 growth, 16 h; growth inhibition, % (concentration not given with the values); actives 0.54% (n = 330,000); in the data active = growth inhibition above about 68%;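 note: plate controls were untreated wells for no effect and antibiotic for full effect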
PrP UTR inh = inhibition of PrP 5' UTR reporter expression. AID 488862. cell-based PrP 5' UTR mRNA reporter, plate reader. actives 0.35% (n = 340,000). inhibition, % (test concentration not listed); in the data active = inhibition above about 52%; note: 0 = median of the neutral control wells
PrP 5UTR single = prion 5' UTR mRNA inhibition, cherry-pick retest; inhibition, % at 2.5 µM; actives 48% (n = 1,100); AID 504592; shares compounds with PrP UTR inh; cell-based prion protein 5' UTR reporter, plate reader; in the data active = inhibition above about 54%
An asterisk follows results filed as active; ? = inconclusive; / = not tested or not shown.

SMILES	Yp Topo-I inh	RN4220 kill	PfHsp40 yeast	BJeLR lethal	Sa ugtP lethal	PrP UTR inh	PrP 5UTR single
COc1ccc(C(=O)NNC(=S)NC(=O)c2ccco2)cc1	4.6	34.0	4.2	-2.0	-5.9	3.1	/
COc1ccc(C(=O)CC(=O)c2ccc(C(C)(C)C)cc2)cc1	-0.9	/	0.1	/	/	57.0*	-10.6
CCN1C(=O)[C@H]2[C@H]3CN=C(SC)N3[C@@](CC)(C(=O)OC)[C@H]2C1=O	-1.9	-0.4	0.1	/	-1.3	66.0*	-11.4
O=C(Nc1ccccn1)c1cc2ccccc2o1	4.4	2.8	-0.4	31.6	-2.8	58.7*	57.4*
Cc1nn(-c2ccccc2Cl)c(Cl)c1/C=N/Nc1nc2ccccc2s1	1.5	/	?	13.4	/	86.8*	81.4*
CCc1cc(C(=O)NNC(=S)Nc2cc(C)ccc2C)cs1	10.4	3.1	1.1	-0.3	2.4	-22.2	/
O=C(N/N=C/c1ccccc1)c1[nH]c2ccc(Br)cc2c1-c1ccccc1	-2.0	/	0.5	16.6	/	58.8*	87.8*
CCOC(=O)C1C2COc3cc(OC)ccc3C2N2C(=O)c3cc(F)c(F)cc3NC(=O)[C@@]12C (stereo partly drawn)	/	5.6	/	/	2.8	/	/
COc1ccc(C2C=CCN(C(=O)CC(C)(C)C)C(C)C(=O)N2Cc2ccc(F)cc2)cc1 (stereo not drawn)	/	4.3	/	/	10.3	/	/
CCOC(=O)C1(Cc2ccccc2)CCCCCC1=O (stereo not drawn)	-7.0	/	-2.0	/	/	55.4*	0.6
COc1cc(OC)c(NC(=S)Nc2cccc(C(C)=O)c2)cc1Cl	-6.9	13.1	-0.4	-0.5	-1.6	-8.8	/
COc1cc(SC#N)ccc1N=Cc1c(C)[nH]n(-c2cccc3ccccc23)c1=O	/	-19.3	/	1.6	-3.3	/	/
COc1cc2c(c(OC)c1OC)-c1ccc(OC)c(=O)cc1[C@@H](N(C)CC#CCO)CC2	-3.0	/	1.5	45.0	/	80.2*	90.8*
O=C(O)CCC(=NNc1ccc([N+](=O)[O-])cc1)C(=O)O	/	1.0	/	/	1.9	/	/
O=C(CN1C(=O)c2ccccc2S1(=O)=O)c1ccc2c(c1)OCCO2	1.1	-1.7	-0.4	-4.6	6.5	91.1*	93.4*
COc1cc2nc3n(c(=O)c2cc1OC)-c1cc2ccccc2cc1C(=O)NC3CC(C)C (stereo not drawn)	29.3	/	/	/	/	/	/
CC(=NNc1nc(N2CCCCC2)nc(N2CCOCC2)n1)c1cccs1	/	-4.0	/	/	-2.4	/	/
Cc1cc(NN=Cc2ccc(O)cc2)c2cccc(C)c2n1	/	2.8	/	/	-9.2	/	/
O=C(O)c1cccc(COc2ccc(CO)cc2Cl)c1	-8.5	8.7	0.5	15.2	0.4	93.3*	92.7*
CCOc1ccc(C2=Nn3c(nnc3-c3ccccc3OC)SC2)cc1	-8.2	3.0	-0.9	49.9	-5.8	68.6*	88.5*
CC(=O)OC[C@]12CCC(C)=C[C@H]1O[C@@H]1[C@H](O)[C@@H](OC(C)=O)[C@@]2(C)[C@]12CO2	-3.0	-2.0	/	/	-29.0	89.8*	96.5*
CCOC1OC(C(=O)O)=CC(c2csc3ccccc23)C1CCCO (stereo not drawn)	/	4.7	/	/	-4.2	/	/
COc1cccc(N2CCN(C(=O)c3ccc(CS(=O)c4ccccc4C)o3)CC2)c1 (stereo not drawn)	42.2	/	2.8	32.1	/	56.4*	83.5*
COc1cc(C2CC=C(C(=O)O)C(c3ccc(Cl)cc3)N2S(=O)(=O)c2ccc(C)cc2)cc(OC)c1OC (stereo not drawn)	/	5.7	/	/	9.1	/	/
Nc1nc2c(nc(Br)n2C2OC3COP(=O)(O)OC3C2O)c(=O)[nH]1 (stereo not drawn)	/	5.3	/	/	1.8	/	/
CCCCc1nc(NCCO)c(C#N)c2c1CCCC2	25.5	12.6	0.7	-4.8	10.8	-19.7	/
COc1ccc(C2=Nn3c(nnc3-c3ccccc3OC)SC2)cc1OC1CCOC1 (stereo not drawn)	4.8	-0.5	-0.3	/	-16.9	80.8*	82.9*
CCc1ccc(-n2c(O)c(C=NN3CCCCC3c3cccnc3)c(=O)[nH]c2=O)cc1 (stereo not drawn)	/	5.2	/	/	-6.5	/	/
O=C(O)c1ccc(C=NN=Cc2ccco2)cc1	1.9	/	0.3	/	/	62.0*	-0.3
CN(Cc1ccccc1)C(=O)c1ccccc1C(=O)OCC(=O)N(Cc1ccccc1)C(C)(C)C	2.8	3.4	1.8	/	-6.5	/	/
